# In PubChem BioAssay AID868 (SRMLSC, 2007):
# Among all 190,000 compounds or so, about 3,500 (1.8%) were called active. This is one part of a sample in which actives are shown more often than they occur.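 The calls were made as follows: active = inhibition above a set limit, 3 SD over mean compound inhibition (cut at about 8.4% in these data); inactive = the rest.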
# Assay: RAM signaling blockers in budding yeast – dse1pr::URA3 reporter, 5-FOA selection, primary screen (AID 868);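 also: 0% = DMSO-only wells with no growth and 100% = 10 µM 1-NA-PP1 full growth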
# Conditions: S. cerevisiae dse1pr::URA3 reporter, 5-FOA growth OD615, 2 d; at 50 µM; active compounds read high; analog-sensitive cbk1-as2 kinase mutant strain
row,SMILES,inhibition
1,CN1C(=O)/C(=C/C=C2\SCCN2C)OC1=S,2.52% (inactive)
2,COCc1c(N)c(C)nc(Cl)c1C#N,0.6% (inactive)
3,CC(C)Oc1ccc(CCc2n[nH]c(=S)n2Cc2ccccc2)cc1,6.59% (inactive)
4,Cc1noc(C)c1COc1ccc2ccc(=O)oc2c1,0.12% (inactive)
5,C=CCOC(=O)C1=C(C)N=C2SCCC(=O)N2C1/C=C/c1ccccc1OC (stereo unspecified),1.62% (inactive)
6,COC(=O)CCSc1cc([N+](=O)[O-])cc2c1c(C1OCCS1)nn2-c1ccccc1 (stereo unspecified),17.6% (active)
7,CCOC(=O)CSC1=C(C#N)C(c2sccc2C)CC(=O)N1 (stereo unspecified),0% (inactive)
8,CCn1cc(C(=O)N/N=C(/C)c2ccc(F)cc2)c(=O)c2cc(F)c(N3CCCC3)cc21,0.79% (inactive)
9,NC(=O)CCC(NS(=O)(=O)c1ccc(Cl)cc1)C(=O)NCc1ccccc1Cl (stereo unspecified),2.16% (inactive)
10,CC1CCCCC1NC(=O)CN1CCC(O)(c2ccc3c(c2)OCO3)CC1 (stereo unspecified),0.68% (inactive)
11,Cc1ccc(S(=O)(=O)NNC(=O)Nc2cccc3ccccc23)cc1,8.69% (active)
12,N#C/C(=C\c1ccccc1C(F)(F)F)C(=O)Nc1ccccc1F,1.21% (inactive)
13,O=C(CSCc1ccc(Br)cc1)Nc1ccc(S(=O)(=O)N2CCCCCC2)cc1,19.5% (active)
14,COCCN(C(=O)c1ccco1)c1nnc(-c2ccc(OC)cc2)s1,4.86% (inactive)
15,O=C(NC(=S)Nc1ccc(S(=O)(=O)Nc2ncccn2)cc1)c1cccc(Br)c1,6.97% (inactive)
16,O=C(O)/C=C/C(=O)NNc1ccc([N+](=O)[O-])cc1,0.13% (inactive)
17,O=C(CSc1nc(-c2ccccc2)cs1)Nc1cccc([N+](=O)[O-])c1,11.7% (active)
18,CCn1c(COc2ccc(OC)cc2)nnc1SCC(=O)Nc1cc(OC)ccc1OC,0.11% (inactive)
19,COc1ccc2c(c1)CCc1c(C(=O)N3CCCC3)noc1-2,2.15% (inactive)
20,C=CCOCCN(C)C1=NS(=O)(=O)c2ccccc21,2.38% (inactive)
21,CCOC(=O)CSC1=C(C#N)C(c2ccco2)C(C(=O)OCc2ccccc2)=C(C)N1 (stereo unspecified),17.6% (active)
22,CCOC(=O)/C(N=Nc1cc(C(=O)O)cc(C(=O)O)c1)=C(\O)CCl,0% (inactive)
23,CCOc1ccc(Oc2nc(C)cc(OC)n2)nn1,0.41% (inactive)
24,CC1CCN(S(=O)(=O)c2ccc(S(=O)(=O)NCc3cccnc3)cc2)CC1,0.4% (inactive)

row,SMILES,inhibition
1,COC(=O)CSc1nc(C2CC2)nc2ccccc12,-0.4% (inactive)
2,O=C(CSc1nc(O)c(Cc2ccccc2)c(=O)[nH]1)Nc1nc2c(s1)CCCC2,2.38% (inactive)
3,COc1ccc(-c2cc(C(F)(F)F)nc(SCCC(=O)NCc3ccco3)n2)cc1,8.41% (active)
4,CC1Cc2ccccc2N1C(=O)c1cc2sccc2n1Cc1ccccc1 (stereo unspecified),2.9% (inactive)
5,C=CCn1c(-c2ccc(Cl)cc2)ccc(C#N)c1=O,10.6% (active)
6,CN1CCC(=NNC(=O)CN(c2cccc(Cl)c2)S(C)(=O)=O)CC1,-0.4% (inactive)
7,O=C(CSCC(=O)Nc1cccc([N+](=O)[O-])c1)Nc1ccccc1,0.64% (inactive)
8,COc1ccc(CC(=O)NC(C)CCc2ccccc2)cc1 (stereo unspecified),0.14% (inactive)
9,CCCC(C(=O)n1nc(C)cc1C)C(NS(=O)(=O)c1ccc(C)cc1)c1ccccc1 (stereo unspecified),11.7% (active)
10,Cc1ccc(OCCCn2c(=O)oc3ccccc32)cc1,0.62% (inactive)
11,COc1ccc(C(CC(=O)O)NC(=O)Cc2ccccc2)cc1 (stereo unspecified),0.54% (inactive)
12,CCN1CCc2c(C#N)c(NCc3ccccc3)nc(NCCO)c2C1,1.86% (inactive)
13,C/C(CCC(=O)OC[C@H]1O[C@H](C#Cc2ccccc2)C=C[C@@H]1Oc1ccc(C)cc1)=N\OC[C@@H](O)[C@H]1O[C@@H]2OC(C)(C)O[C@@H]2[C@H]1O,11.1% (active)
14,O=C(COC(=O)/C=C/c1nc2ccccc2s1)Nc1ccccc1Oc1ccccc1,14.3% (active)
15,CC(C)c1cc(NCc2ccccn2)n2c(nc3ccccc32)c1C#N,-0.26% (inactive)
16,COc1ccc(NS(=O)(=O)c2ccc(NC(=O)c3ccc(N(C)S(C)(=O)=O)cc3)cc2)cc1,4.92% (inactive)
17,S=c1[nH]nc(/C=C/c2ccccc2)o1,-1.49% (inactive)
18,COC(=O)N/N=C/c1ccc(-c2ccc(Cl)c(Cl)c2)o1,1.74% (inactive)
19,COc1ccccc1N1CCN(C(=O)c2cc3c(-c4ccc(Cl)cc4)nn(C)c3s2)CC1,5.62% (inactive)
20,CCOC(=O)c1sc2nc(CSc3ccccc3)[nH]c(=O)c2c1C,2.26% (inactive)
21,CC(=O)Nc1cccc(Oc2cc(C#N)c(C#N)cc2N2CCOCC2)c1,0.91% (inactive)
22,COc1ccc(/C=C2/SC(=O)N(CCCCCC(=O)Nc3ccccc3C(=O)O)C2=S)cc1,9.16% (active)
23,CSc1ccccc1-c1nnc(-c2ccc(Cl)cc2)o1,15.5% (active)
24,C(=N\N1CCN(c2ccccn2)CC1)/C1=C(N2CCOCC2)C(=C/c2ccccc2)/CC1,-0.25% (inactive)

row,SMILES,inhibition
1,O=C(c1ccc(Cl)cc1)c1cnc(Nc2ccccc2)s1,3.49% (inactive)
2,COCCNC(=O)NC(=O)COC(=O)C1(c2ccc(Cl)cc2)CC1,0.14% (inactive)
3,CCCC1NC(=S)NC(C)=C1C(C)=O (stereo unspecified),1.13% (inactive)
4,Cc1nn(-c2ccccc2)c(C)c1/C=C/C(=O)OC(C)C(N)=O (stereo unspecified),1.08% (inactive)
5,O=C(NCc1ccc(Cl)cc1)NCc1ccc(Cl)cc1,2.41% (inactive)
6,O=C(COC(=O)c1ccccc1C(=O)N1CCN(c2ccccc2)CC1)NCc1ccccc1,1.15% (inactive)
7,O=C(O)C1CC=C(Cl)CC1C(=O)NCc1ccccc1 (stereo unspecified),1.08% (inactive)
8,COc1ccc(-c2noc(-c3cccc(OC)c3OC)n2)cc1OC,8.94% (active)
9,CCc1cccc2c(=O)c(C(=O)NCCCOC)c[nH]c12,3.16% (inactive)
10,COc1ccc(-c2nnc(SCc3cccnc3)o2)cc1,0.36% (inactive)
11,Cc1ccc(NC(=O)C(=O)NCc2ccco2)c(C)c1,4.33% (inactive)
12,Cc1cnc(NC(=O)CSc2nnc(-c3ccc(Cl)cc3Cl)n2N)s1,2.06% (inactive)
13,CCN(CCn1cccn1)Cc1nc(-c2ccc(C(=O)OC)cc2)no1,0.13% (inactive)
14,Fc1ccc(-n2c(Cc3ccccc3)nnc2SCc2nc(-c3ccc(Cl)cc3)no2)cc1,14.2% (active)
15,O=C(CCCN1C(=O)/C(=C\c2ccco2)SC1=S)Nc1cccc2ccccc12,4.94% (inactive)
16,CCCCn1ccnc1C(=O)c1cccc(S(=O)(=O)N2c3ccccc3CC2C)c1 (stereo unspecified),11.4% (active)
17,CCC1CCCCN1CCCNC(=O)c1cc2c(Cl)nc3ccccc3c2s1 (stereo unspecified),1.99% (inactive)
18,CCOc1ccc(NC(=S)N2CCCCCC2)cc1,0.12% (inactive)
19,CCOC(=O)CNc1nc(Cl)nc(Nc2ccccc2)n1,5.04% (inactive)
20,COc1ccc2c(c1)CCc1c(C(=O)Nc3c(C)n(C)n(-c4ccccc4)c3=O)noc1-2,3.23% (inactive)
21,CCOc1c(Cl)cc(/C=N/O)cc1OC,2.16% (inactive)
22,CCOC(=O)c1c(NC(=O)c2ccc(Br)o2)sc2c1CCCC2,3.28% (inactive)
23,CC1=C(C)CC(C(=O)NC(C)CCc2ccccc2)C(C(=O)O)C1 (stereo unspecified),0.85% (inactive)
24,Cc1ccc(NC2=C(Cl)C(=O)OC2OC(=O)c2ccccc2C)cc1 (stereo unspecified),12.9% (active)

row,SMILES,inhibition
1,COC(=O)c1cc2nc(-c3ccccc3)cc(C(F)(F)F)n2n1,4.75% (inactive)
2,O=C(Nc1ccn(Cc2ccccc2)n1)c1cccc(F)c1,0% (inactive)
3,Cc1ccc(NC(=O)c2csc3c2CCCC3)cc1,0.75% (inactive)
4,S=C(NCc1ccc(Cl)cc1)NC1CCCCC1,10.9% (active)
5,COc1ccc(C2CC(c3cccs3)=NN2C(=O)CSc2nnc(N)s2)cc1OC (stereo unspecified),1.88% (inactive)
6,CCCCNC(=O)CSc1nc2ccc(NC(=O)CSc3nnc(COc4ccccc4C)n3C)cc2s1,6.51% (inactive)
7,CCn1c(COc2ccccc2)nnc1SCC(=O)NCc1ccco1,0.66% (inactive)
8,CC1CCN(C2=NC(=O)/C(=C/c3cn[nH]c3-c3ccccc3)S2)CC1,9.65% (active)
9,Cc1ccc(S(=O)(=O)NC(C(=O)N2CCOCCOCCOCCOCC2)c2ccccc2)cc1 (stereo unspecified),2% (inactive)
10,CN(C)CCSc1nc(N)c2c3c(sc2n1)COC(C)(C)C3,0.35% (inactive)
11,COc1ccc(CCN(C)CCN2C(=O)c3ccccc3C2=O)cc1OC,-0.11% (inactive)
12,O=[N+]([O-])c1cccc(Nc2c3ccccc3nc3ccccc23)c1,0.27% (inactive)
13,Cc1ccccc1CN1C[C@@H]2C[C@@H](c3ccc4nsnc4c3)N3CCC[C@@]23C1=O,1.56% (inactive)
14,O=C1CCCC2=C1C(c1ccccc1)n1c(s/c(=C/c3cccc(F)c3)c1=O)=N2 (stereo unspecified),3.98% (inactive)
15,O=C(CCC(=O)OCc1ccc(Cl)cc1)Nc1ccccc1,-0.63% (inactive)
16,COc1ccc([N+](=O)[O-])cc1NC(=O)CC1SC(=Nc2cccc(C)c2C)N(/N=C(\C)c2ccc(C)cc2)C1=O (stereo unspecified),9.07% (active)
17,CN(C)S(=O)(=O)c1cccc(NC(=O)COC(=O)C2(c3ccccc3F)CCCC2)c1,15.4% (active)
18,COc1ccc(CCNC(=O)C(=O)NCc2ccccc2C)cc1OC,0.77% (inactive)
19,COc1ccc(/C=C/C(=O)c2cc(Br)ccc(=O)c2O)cc1,1.75% (inactive)
20,O=C(O)C1CCCN(S(=O)(=O)c2cccc3cccnc23)C1 (stereo unspecified),2.19% (inactive)
21,COc1ccnc(Oc2ccccc2)n1,2.23% (inactive)
22,N#Cc1nc(Cc2ccccc2)oc1NCCc1ccccc1,2.28% (inactive)
23,COc1cccc2cc(/C(C)=N/NC(=O)c3ccco3)oc12,1.11% (inactive)
24,Cc1ncoc1C(=O)N1CCCC(C(=O)c2ccc3c4c(cccc24)CC3)C1 (stereo unspecified),1.14% (inactive)
